Screening data (PubChem BioAssay)
The list is not random: actives were taken first. Their share in the collection is about 6.7%.
T cruzi growth-1: T. cruzi intracellular proliferation inhibitors, primary screen, cell-based, beta-gal Tulahuen parasites, NIH3T3 host, luminescence; 77,000 tested, 5.9% active; T. cruzi beta-gal in NIH3T3, GalScreen luminescence, 90 h; inhibition, % at 8.34 µM;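 active means mean inhibition above about 93%, with at least 55% of replicates each passing it, limit read from the data, passing the limit was not always enough; inconclusive means only one of those two conditions holds; inactive means neither condition holds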
Pf Dd2 inh: P. falciparum Dd2 growth inhibitors, primary screen, SYBR Green fluorescence, single dose replicates | activity change, % at 10 µM | 72 h; hits give low values | 94,000 tested, 2.3% active; in the data active means activity change below about -80%; inconclusive means no clear call, values can overlap the other calls
C diff growth: C. difficile growth inhibitors, primary screen, HTS; Clostridium difficile clinical isolate growth, OD600, 24 h; hits give low values; growth activity, negative = inhibition, % at 16 µg/mL (by protocol); 86,000 tested, 0.25% active; AID 1259249, 2017;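 active means mean growth activity at or below -80% and every replicate also at or below -80%; inconclusive means mean at or below -80% but some replicate above -80%; inactive means mean growth activity above -80%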
T cruzi growth-2: T. cruzi intracellular proliferation inhibitors, confirmation, cell-based, NIH3T3 host, beta-gal parasite, luminescence, cherry-pick; shares compounds with T cruzi growth-1; T. cruzi beta-gal in NIH3T3, GalScreen luminescence, 90 h; inhibition, % at 8.35 µM; 5,600 tested, 72% active; AID 651739, 2012;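 active means mean replicate inhibition above about 95% and at least 55% of replicates individually reaching it, limit read from the data; inconclusive means only one of the two criteria is met; inactive means neither criterion is met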
T cruzi growth-3: inhibitors of intracellular T. cruzi replication, confirmation, NIH3T3 host cells, beta-gal parasites, cherry-pick, set 2; T. cruzi beta-gal in NIH3T3, GalScreen luminescence, 90 h; shares compounds with T cruzi growth-1; 5,600 tested, 21% active; inhibition, % at 2.09 µM;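 active means mean inhibition above about 95%, with at least 55% of replicates also reaching it, limit read from the data; inconclusive means meets just one of the two conditions; inactive means meets neither condition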
3T3 cytotox: cytotoxicity in mouse NIH/3T3 fibroblasts, confirmation, cytotoxicity control for T. cruzi proliferation inhibitor project, cell-based, cherry-pick, single point. cytotoxicity (signal decrease), % at 8.35 µM. NIH/3T3 viability, CellTiter-Glo ATP luminescence, 90 h. shares compounds with T cruzi growth-1. 5,600 tested, 14% active;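 active means mean signal decrease across replicates above about 35% based on untreated-well scatter, with enough replicates individually passing, limit read from the data; inconclusive means no rule stated though some were filed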
3T3 cytotox 2: NIH/3T3 fibroblast cytotoxicity, confirmation, cytotoxicity control, cell-based, cherry-pick, single point, set 2; shares compounds with T cruzi growth-1; NIH/3T3 viability, CellTiter-Glo ATP luminescence, 90 h; inhibition, % at 24.9 µM; 5,600 tested, 56% active; AID 651744, 2012;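 active means mean loss of cell viability signal at or above a set limit, and enough replicates individually reaching it; inconclusive means meets only the mean limit or only the replicate share; inactive means meets neither condition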
Numbers stand for hits; - = inactive; ? = inconclusive; . = no result shown.

SMILES	T cruzi growth-1	Pf Dd2 inh	C diff growth	T cruzi growth-2	T cruzi growth-3	3T3 cytotox	3T3 cytotox 2
CCC(=O)N1CC[C@@H]2[C@@H](CO)N(C)c3ccc(-c4cccc(F)c4)cc3[C@@H]21	-	-	-	.	.	.	.
C[C@@H]1CN([C@H](C)CO)S(=O)(=O)c2ccc(-c3cccc(C#N)c3)cc2O[C@H]1CN(C)C(=O)Nc1ccccc1F	-	-	-	.	.	.	.
COc1ccc(CN(C)C[C@H]2OCCCC[C@H](C)Oc3ccc(NC(=O)C4CCCCC4)cc3C(=O)N([C@@H](C)CO)C[C@H]2C)cc1	102	-	-	?	-	-	27
C[C@@H]1CCCCO[C@@H](CN(C)Cc2ccc(C(F)(F)F)cc2)[C@H](C)CN([C@H](C)CO)C(=O)c2cc(NC(=O)Nc3ccc(C(F)(F)F)cc3)ccc2O1	-	-	-	.	.	.	.
OC[C@H]1[C@@H](c2ccc(-c3cccc(F)c3)cc2)[C@@H]2CN(Cc3cncnc3)CCCCN12	-	-	-	.	.	.	.
C[C@@H]1CN([C@H](C)CO)C(=O)c2cc(NC(=O)Cc3ccccc3)ccc2O[C@@H](C)CCCCO[C@H]1CN(C)C(=O)Nc1ccc(F)cc1	-	-	-	.	.	.	.
COc1ccc(NC(=O)Nc2ccc3c(c2)C(=O)N([C@@H](C)CO)C[C@H](C)[C@H](CN(C)C(=O)Nc2ccc(C(F)(F)F)cc2)OCCCC[C@H](C)O3)cc1	?	-	-	104	112	-	-
CO[C@H]1CN(C)C(=O)c2ccc(NC(C)=O)cc2OC[C@H](C)N(C(=O)c2ccncc2)C[C@H]1C	-	-	.	.	.	.	.
COc1ccc(-c2ccc3c(c2)O[C@@H](CN(C)Cc2cccnc2)[C@@H](C)CN([C@@H](C)CO)S3(=O)=O)cc1	.	-	-	.	.	.	.
N#C[C@H]1[C@@H](c2ccc(C#CC3CCCCC3)cc2)[C@@H](CO)N1C(=O)Nc1ccc(F)cc1	.	-	-	.	.	.	.
C[C@H](CO)N1C[C@H](C)[C@H](CN(C)Cc2ccc(Cl)c(Cl)c2)OCc2ccccc2-c2c(n(C)c3ccccc23)C1=O	.	-	-	.	.	.	.
C[C@@H]1CCCCO[C@@H](CN(C)CC2CCCCC2)[C@H](C)CN([C@H](C)CO)C(=O)c2cc(NC(=O)NC3CCCCC3)ccc2O1	106	-	.	104	-	-	107
C/C=C/c1cnc2c(c1)C(=O)N([C@@H](C)CO)C[C@H](C)[C@H](CN(C)C(=O)C1CCC1)O2	-	-	.	.	.	.	.
C[C@H]1CN([C@@H](C)CO)C(=O)c2cc(/C=C/c3ccccc3)cnc2O[C@@H]1CN(C)Cc1ccc2c(c1)OCO2	118	-	-	108	-	-	102
COc1cccc(-c2ccc3c(c2)O[C@H](CN(C)Cc2cncnc2)[C@H](C)CN([C@@H](C)CO)S3(=O)=O)c1	97	-	-	?	-	-	64
O=C(C[C@H]1CC[C@H]2[C@@H](COC[C@@H](O)CN2S(=O)(=O)c2cccc(Cl)c2)O1)Nc1ccc(-c2ccccc2)cc1	109	-	-	107	108	-	92
O=C(C[C@@H]1CC[C@H]2NC[C@@H](O)COC[C@@H]2O1)NCCN1CCCC1	.	-	-	.	.	.	.
COc1ccccc1-c1ccc2c(c1)O[C@@H](CN(C)S(=O)(=O)c1ccc(C)cc1)[C@H](C)CN([C@@H](C)CO)S2(=O)=O	126	-84	-	100	-	-	46
Cc1cccc(S(=O)(=O)N2CC[C@@H]3[C@H](CO)N(C)c4ccc(Br)cc4[C@@H]32)c1	?	-	-	111	-	-	-
O=C(C1CCCC1)N1CCCCN2[C@H](CO)[C@H](c3ccc(-c4cccc(F)c4)cc3)[C@@H]2C1	112	-	-	113	-	-	66
COC(=O)C[C@@H]1CC[C@@H]2[C@H](COc3ccc(NC(=O)c4ccc(OC)cc4)cc3C(=O)N2C)O1	-	-	-	.	.	.	.
O=C(Nc1ccc(F)cc1)N1CCCCN2[C@H](CO)[C@H](c3ccc(C4=CCCCC4)cc3)[C@@H]2C1	118	-	-	107	98	-	63
CCCN(C)C[C@H]1OCCCC[C@@H](C)Oc2ccc(NC(=O)Nc3ccc(F)cc3)cc2C(=O)N([C@H](C)CO)C[C@@H]1C	100	-	-	101	-	-	-
C[C@H](CO)N1C[C@H](C)[C@H](CN(C)CC2CCCCC2)OCCCC[C@H](C)Oc2ccc(NC(=O)Nc3ccccc3)cc2C1=O	?	-	-	98	-	-	105
C[C@H]1CN([C@@H](C)CO)C(=O)Cc2cc(NC(=O)c3ccncc3)ccc2O[C@H]1CN(C)C(=O)Nc1ccc2c(c1)OCO2	-	-	-	.	.	.	.
SMILES	T cruzi growth-1	Pf Dd2 inh	C diff growth	T cruzi growth-2	T cruzi growth-3	3T3 cytotox	3T3 cytotox 2
C[C@@H]1CCCCO[C@@H](CN(C)C(=O)NC2CCCCC2)[C@H](C)CN([C@@H](C)CO)C(=O)c2cc(NC(=O)Nc3ccccc3)ccc2O1	-	-	-	.	.	.	.
CN1c2ccc(-c3cccc(F)c3)cc2[C@H]2[C@H](CCN2C(=O)CC2CC2)[C@@H]1CO	98	-	-	102	-	-	-
C[C@@H]1CN([C@H](C)CO)S(=O)(=O)c2ccc(-c3ccc(F)cc3)cc2O[C@@H]1CN(C)Cc1cccc(F)c1	-	-	-	.	.	.	.
C/C=C/c1cnc2c(c1)C(=O)N([C@@H](C)CO)C[C@H](C)[C@@H](CN(C)Cc1ccccc1F)O2	.	-	-	.	.	.	.
C[C@@H]1CCCCO[C@H](CN(C)S(=O)(=O)c2ccc(F)cc2)[C@H](C)CN([C@H](C)CO)C(=O)c2cc(NS(=O)(=O)c3ccc(Cl)cc3)ccc2O1	100	-	-	103	110	-	-
C[C@H]1CN([C@@H](C)CO)C(=O)Cc2cc(NS(=O)(=O)c3ccc(F)cc3)ccc2O[C@H]1CN(C)C(=O)NC1CCCCC1	-	-	-	.	.	.	.
CO[C@@H]1CN(C)C(=O)c2ccc(NS(C)(=O)=O)cc2OC[C@@H](C)N(C)C[C@@H]1C	-	-	-	.	.	.	.
